A number with no mark means an inactive call. Records with an inconclusive call do not appear. Activity calls are given as the source filed them. Unless noted, calls come from the whole dose curve; as a rule, active = well fitted curve in the direction sought with a large enough effect in the repeat runs; inconclusive = weak or mixed curves; inactive = no such curve, though single readings can be large; an effect the other way counts as inactive or inconclusive.

The nature of assay [1]: qHTS assay to identify small molecule agonists of the TGF-beta/Smad signaling pathway (AID 1346859; active = well fitted activation curve with a large enough effect in the signal ratio in the repeat runs, not every such curve was filed as active; the % refers to the signal ratio; note: series mostly up to about 77 µM). The procedure, abridged: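 Read-out: fluorescence at 460 and 530 nm (405 nm excitation) after a 2 hr room-temperature incubation with beta-lactamase FRET substrate. SBE-bla HEK 293T cells had been treated with test compounds for 5 hr at 37 C.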
A short description of assay [2]: Human pregnane X receptor (PXR) small molecule agonists, qHTS cell viability counter screen (AID 1346977). Note: nearly all actives have a fitted effect of over 50% in size. The method in brief: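 Fluorescence read-out (CellTiter-Fluor) of viability in PXR-Luc HepG2 cells, multiplexed with the luciferase agonist read. Compounds in DMSO added after 5hr plating; 24hr total exposure at 37C, 5% CO2.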
A short description of assay [3]: Caspase-3/7 induction in HepG2 cells by small molecules, qHTS assay (AID 1346978). Note: nearly all actives have a fitted effect of over 15% in size. The method in brief:
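Wild-type HepG2 cells (2,000/well) were settled 5 h at 37 C, 5% CO2, then exposed to compounds in DMSO for 17 h. Caspase-3/7 activity was read by luminescence 30 min after adding Caspase-Glo 3/7 reagent at room temperature.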

The nature of assay [4]: Caspase-3/7 induction in CHO-K1 cells by small molecules, qHTS cell viability counter screen (AID 1346979). Note: nearly all actives have a fitted effect of over 35% in size. The method in brief:
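CHO-K1 wt, 1,500 cells/well; 5hr pre-incubation 37C/5% CO2; compound pin transfer (DMSO); 16hr exposure; CellTiter-Fluor added, 1hr, fluorescence read.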

Assay [5] can be described thus: Caspase-3/7 induction in HepG2 cells by small molecules, qHTS cell viability counter screen (AID 1346981). Note: series mostly up to about 92 µM; nearly all actives have a fitted effect of over 30% in size. The procedure, abridged: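 Fluorescence read-out of live-cell protease activity (CellTiter-Fluor) after 1 hr with reagent. This was measured in the same wells as the caspase-3/7 luminescence, on HepG2 cells exposed to DMSO-dissolved compounds for 16 hr at 37 C.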

Assay [6] concerns the target Nuclear receptor subfamily 1 group I member 2 (Rattus norvegicus) (UniProt Q9R1A7). The assay can be described thus: Rat pregnane X receptor (rPXR) activation by small molecules, qHTS assay (AID 1346983). Note: nearly all actives have a fitted effect of over 20% in size. Particulars: rPXR luciferase reporter cells, One-Glo luminescence, 24 h; max activation: stronger effect = higher value. The procedure, abridged: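 Cell-based rPXR luciferase reporter assay, 2,000 cells per well, rested 5hr at 37 C before compound addition in DMSO, then 24 hr at 37 C. One-Glo reagent was added and luminescence read after 30 min at room temperature.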

The target of assay [7] is Nuclear receptor subfamily 1 group I member 2 (Homo sapiens) (UniProt O75469). The assay can be described thus: CYP3A4 induction through human pregnane X receptor (PXR) by small molecules, qHTS assay (AID 1346984). Note: nearly all actives have a fitted effect of over 40% in size. The procedure, abridged: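 HepG2-derived DPX-2 line carrying PXR plus a CYP3A4-promoter luciferase reporter; cells plated 5 hr, compound-exposed 24 hr at 37C. CYP3A4 activity probed with 3uM (final) Luciferin-IPA for 3hr, then luciferase read after One-Glo.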

The target is the same in assay [8]. The assay can be described thus: Human pregnane X receptor (PXR) activation by small molecules, qHTS assay (AID 1346985). Note: nearly all actives have a fitted effect of over 40% in size. The procedure, abridged: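 DPX-2 cells (HepG2 co-transfected with a PXR response element and a CYP3A4-promoter luciferase construct) were seeded at 2,000 per well, rested 5 hr at 37C, then exposed to DMSO-dissolved compounds for 24 hr. Activation was read as luciferase luminescence.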

Assay [9] has as its target Cytochrome P450 2C19 (Homo sapiens) (UniProt P33261). The assay can be described thus: Cytochrome P450 Family 2 Subfamily C Member 19 (CYP2C19) small molecule antagonists: luciferase reporter qHTS assay (AID 1671197). For activity change, negative = inhibition: series mostly up to about 120 µM. Note: nearly all actives have a fitted effect of over 65% in size. Note: potency is the fitted concentration of half-maximal effect. The procedure, abridged: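 Compounds were tested on CYP2C19 activity via proluciferin conversion to luciferin. The 37C, 1 h reaction followed NADPH addition; detection reagent stopped it.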

The target in assay [10] is Cytochrome P450 2C9 (Homo sapiens) (UniProt P11712). Nature of the assay: Cytochrome P450 Family 2 Subfamily C Member 9 (CYP2C9) small molecule antagonists: luciferase reporter qHTS assay (AID 1671198). For activity change, negative = inhibition: series mostly up to about 120 µM. Note: nearly all actives have a fitted effect of over 50% in size. Note: potency is the fitted concentration of half-maximal effect. The procedure, abridged: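 CYP2C9 activity was measured with a P450-Glo proluciferin substrate. Enzyme–substrate mix was held with compound for 10 min at room temperature, then NADPH regeneration solution was added for 1 h at 37C. Luciferin product was read as luminescence.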

Assay [11] has as its target Voltage-gated inwardly rectifying potassium channel KCNH2 (Homo sapiens) (UniProt Q12809). The assay can be described thus: Human Ether-a-go-go-Related Gene (hERG) channel small molecule antagonists: fluorescence cell-based qHTS assay (AID 1671200).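 Note: hERG-expressing U2OS cells given a thallium stimulus after FluxOR II dye loading; series mostly up to about 77 µM; nearly all actives have a fitted effect of over 50% in size.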 The method in brief: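 Read-out: thallium influx as a surrogate for potassium, tracked as fluorescence (480 nm ex/540 nm em) every second for 2 min after Stimulus Buffer addition in dye-loaded hERG-U2OS cells.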

For assay [12], the target named is Cytochrome P450 3A4 (Homo sapiens) (UniProt P08684). Nature of the assay: Cytochrome P450 Family 3 Subfamily A Member 4 (CYP3A4) small molecule antagonists: luciferase reporter qHTS assay (AID 1671201). For activity change, negative = inhibition: series mostly up to about 120 µM. Note: nearly all actives have a fitted effect of over 50% in size. Note: potency is the fitted concentration of half-maximal effect. The method in brief:
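Luminescent readout (RLU) proportional to CYP3A4 activity, from luciferin generated off a proluciferin substrate. Enzyme–substrate mix plus compound 10 min at room temp, NADPH regeneration 1 h, detection reagent 20 min.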

Assay [13] addresses Nuclear receptor subfamily 1 group I member 2 (Homo sapiens) (UniProt O75469). Nature of the assay: Human pregnane X receptor (PXR) small molecule agonists, qHTS assay (AID 1346982). Note: nearly all actives have a fitted effect of over 35% in size. Note: potency is the fitted concentration of half-maximal effect. The procedure, abridged:
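HepG2 PXR-Luc reporter line, 5% charcoal-stripped FBS; 5 hr pre-incubation, compound (DMSO) 24 hr at 37 C/5% CO2; ONE-Glo 30 min RT; luminescence read-out.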

Assay [14] in a line: Caspase-3/7 induction in CHO-K1 cells by small molecules, qHTS assay (AID 1346980). Note: nearly all actives have a fitted effect of over 15% in size. The procedure, abridged:
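Wild-type cells were seeded at 1,500 per well and settled 5 hr at 37 C, 5% CO2, then exposed to DMSO-dissolved compounds for 17 hr. Caspase-Glo 3/7 reagent was added, and luminescence was read after 30min at room temperature.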

For assay [15], the target named is Cytochrome P450 1A2 (Homo sapiens) (UniProt P05177). The assay can be described thus: Cytochrome P450 Family 1 Subfamily A Member 2 (CYP1A2) small molecule antagonists: luciferase reporter qHTS assay (AID 1671199). For activity change, negative = inhibition: series mostly up to about 120 µM. Note: nearly all actives have a fitted effect of over 50% in size. Note: potency is the fitted concentration of half-maximal effect. The method in brief:
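Luminescence readout (relative luminescence units) after luciferin detection reagent, 20 min RT. Preceded by 1 h room-temperature CYP1A2 reaction with NADPH regeneration solution following 10 min compound preincubation with enzyme and proluciferin substrate. Furafylline positive control.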

For assay [16], the target named is Thyrotropin-releasing hormone receptor (Homo sapiens) (UniProt P34981). The assay can be described thus: qHTS assay to identify small molecule antagonists of the thyrotropin-releasing hormone receptor (TRHR) signaling pathway (AID 1346877; active = well fitted inhibition curve with a large enough effect in the repeat runs, not every such curve was filed as active; note: series mostly up to about 51 µM). The procedure, abridged:
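HEK293/TRHR cells, 18 h, 37 °C; Ca2+ dye 2 h; cpd 5 min RT; TRH 1 nM final; fluorescence read 3 min, 1 s intervals; 15 concs, triplicate.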

The target is the same in assay [17]. The assay can be described thus: qHTS assay to identify small molecule agonists of the thyrotropin-releasing hormone receptor (TRHR) signaling pathway (AID 1346891; calls by dose curve;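 note: HEK293 cells expressing TRHR with calcium dye readout; series mostly up to about 58 µM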). The procedure, abridged:
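HEK293/TRHR cells, 1500 per well, 18 h 37 °C; Ca dye 2 h 37 °C; pin-tool compound addition (agonist mode); kinetic fluorescence 3 min, 1 s reads; 15 concentrations, triplicate.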

The target in assay [18] is Cytochrome P450 2D6 (Homo sapiens) (UniProt P10635). Nature of the assay: Cytochrome P450 Family 2 Subfamily D Member 6 (CYP2D6) small molecule antagonists: luciferase reporter qHTS assay (AID 1671196). The method in brief:
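Luminogenic proluciferin substrate, CYP2D6 enzyme; 10 min RT preincubation with compound, NADPH regeneration system added, 1 h RT. Stop/detection reagent, 20 min RT, luminescence read (RLU). Signal proportional to CYP activity.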
% is set by controls: 0 for no effect and ±100 for the full control effect.

Cytochrome P450 3A4 (Homo sapiens), sequence (P08684 whole entry, looked up): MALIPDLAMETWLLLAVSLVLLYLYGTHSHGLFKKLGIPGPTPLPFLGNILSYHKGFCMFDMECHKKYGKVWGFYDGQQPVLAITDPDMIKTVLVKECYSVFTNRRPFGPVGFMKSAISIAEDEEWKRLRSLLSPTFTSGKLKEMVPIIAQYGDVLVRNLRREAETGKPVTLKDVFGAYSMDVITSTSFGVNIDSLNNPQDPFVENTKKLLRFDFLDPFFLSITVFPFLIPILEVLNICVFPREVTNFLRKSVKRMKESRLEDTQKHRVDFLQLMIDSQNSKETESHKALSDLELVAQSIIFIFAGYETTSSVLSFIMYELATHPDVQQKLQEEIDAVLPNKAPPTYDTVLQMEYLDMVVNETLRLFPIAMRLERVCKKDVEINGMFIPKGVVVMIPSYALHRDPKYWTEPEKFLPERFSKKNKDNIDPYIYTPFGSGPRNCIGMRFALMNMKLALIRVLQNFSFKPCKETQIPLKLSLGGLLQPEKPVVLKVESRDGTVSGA
Thyrotropin-releasing hormone receptor (Homo sapiens), sequence (P34981 whole entry, looked up): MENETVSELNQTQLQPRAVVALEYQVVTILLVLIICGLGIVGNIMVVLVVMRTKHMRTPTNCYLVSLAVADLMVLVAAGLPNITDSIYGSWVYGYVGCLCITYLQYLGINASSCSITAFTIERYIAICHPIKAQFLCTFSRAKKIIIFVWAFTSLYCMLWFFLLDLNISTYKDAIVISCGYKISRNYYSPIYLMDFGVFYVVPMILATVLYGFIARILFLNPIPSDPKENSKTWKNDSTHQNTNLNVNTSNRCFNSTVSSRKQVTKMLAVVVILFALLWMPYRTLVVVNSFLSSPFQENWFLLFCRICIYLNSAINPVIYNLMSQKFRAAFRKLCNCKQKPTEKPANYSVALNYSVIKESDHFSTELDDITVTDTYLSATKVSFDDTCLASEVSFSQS
Nuclear receptor subfamily 1 group I member 2 (Homo sapiens), sequence (O75469 whole entry, looked up): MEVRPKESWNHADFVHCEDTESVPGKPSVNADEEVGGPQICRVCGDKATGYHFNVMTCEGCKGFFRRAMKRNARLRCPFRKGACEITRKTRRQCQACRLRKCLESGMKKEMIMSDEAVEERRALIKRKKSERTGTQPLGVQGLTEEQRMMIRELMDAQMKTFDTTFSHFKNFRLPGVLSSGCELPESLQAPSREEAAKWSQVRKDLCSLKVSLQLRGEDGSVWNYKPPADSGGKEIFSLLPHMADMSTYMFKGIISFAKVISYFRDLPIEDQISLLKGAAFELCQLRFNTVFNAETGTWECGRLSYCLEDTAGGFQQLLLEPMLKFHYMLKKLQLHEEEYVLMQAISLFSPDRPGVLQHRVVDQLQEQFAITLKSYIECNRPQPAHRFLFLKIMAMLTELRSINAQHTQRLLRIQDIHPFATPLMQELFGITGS
Voltage-gated inwardly rectifying potassium channel KCNH2 (Homo sapiens), sequence (Q12809 whole entry, looked up): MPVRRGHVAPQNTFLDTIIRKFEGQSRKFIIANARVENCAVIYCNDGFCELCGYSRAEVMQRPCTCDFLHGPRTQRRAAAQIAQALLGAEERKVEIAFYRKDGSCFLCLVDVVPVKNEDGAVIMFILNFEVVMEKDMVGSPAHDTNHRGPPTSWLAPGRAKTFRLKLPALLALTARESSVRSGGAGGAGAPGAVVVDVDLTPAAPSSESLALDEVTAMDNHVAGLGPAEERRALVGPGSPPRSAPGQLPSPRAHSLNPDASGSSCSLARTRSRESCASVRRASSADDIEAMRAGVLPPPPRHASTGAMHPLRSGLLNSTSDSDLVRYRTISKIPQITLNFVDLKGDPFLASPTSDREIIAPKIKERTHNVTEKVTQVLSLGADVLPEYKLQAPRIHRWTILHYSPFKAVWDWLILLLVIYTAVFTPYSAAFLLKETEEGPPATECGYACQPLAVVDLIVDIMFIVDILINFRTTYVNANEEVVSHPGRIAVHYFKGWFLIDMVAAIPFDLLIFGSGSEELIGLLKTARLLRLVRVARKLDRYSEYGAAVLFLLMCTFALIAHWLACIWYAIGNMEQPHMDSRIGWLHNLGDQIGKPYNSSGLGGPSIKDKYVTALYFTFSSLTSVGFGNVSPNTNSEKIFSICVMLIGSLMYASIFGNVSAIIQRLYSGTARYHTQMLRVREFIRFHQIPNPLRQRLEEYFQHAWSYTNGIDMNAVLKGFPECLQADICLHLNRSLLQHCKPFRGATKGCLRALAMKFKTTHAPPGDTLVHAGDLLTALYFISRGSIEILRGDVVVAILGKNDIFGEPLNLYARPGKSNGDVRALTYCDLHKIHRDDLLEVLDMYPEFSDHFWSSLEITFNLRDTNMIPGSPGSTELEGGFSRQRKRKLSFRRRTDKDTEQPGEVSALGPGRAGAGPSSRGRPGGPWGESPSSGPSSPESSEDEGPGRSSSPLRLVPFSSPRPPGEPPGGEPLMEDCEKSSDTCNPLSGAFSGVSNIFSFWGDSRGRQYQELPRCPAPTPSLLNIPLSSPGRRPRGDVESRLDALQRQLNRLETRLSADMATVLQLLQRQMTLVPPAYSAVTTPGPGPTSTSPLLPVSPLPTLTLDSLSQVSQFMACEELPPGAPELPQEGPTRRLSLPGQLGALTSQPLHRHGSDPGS
Nuclear receptor subfamily 1 group I member 2 (Rattus norvegicus), sequence (Q9R1A7 whole entry, looked up): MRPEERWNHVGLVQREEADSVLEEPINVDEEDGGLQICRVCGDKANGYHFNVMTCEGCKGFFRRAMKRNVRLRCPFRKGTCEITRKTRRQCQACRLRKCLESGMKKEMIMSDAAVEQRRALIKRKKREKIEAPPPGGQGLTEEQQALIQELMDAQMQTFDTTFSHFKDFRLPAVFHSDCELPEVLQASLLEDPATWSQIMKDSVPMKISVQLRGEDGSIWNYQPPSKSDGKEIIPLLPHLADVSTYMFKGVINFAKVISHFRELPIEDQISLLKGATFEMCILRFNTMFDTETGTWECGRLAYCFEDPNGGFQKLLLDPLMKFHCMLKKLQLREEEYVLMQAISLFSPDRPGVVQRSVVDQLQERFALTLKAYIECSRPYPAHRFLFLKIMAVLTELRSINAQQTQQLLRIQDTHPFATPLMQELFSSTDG
Cytochrome P450 1A2 (Homo sapiens), sequence (P05177 whole entry, looked up): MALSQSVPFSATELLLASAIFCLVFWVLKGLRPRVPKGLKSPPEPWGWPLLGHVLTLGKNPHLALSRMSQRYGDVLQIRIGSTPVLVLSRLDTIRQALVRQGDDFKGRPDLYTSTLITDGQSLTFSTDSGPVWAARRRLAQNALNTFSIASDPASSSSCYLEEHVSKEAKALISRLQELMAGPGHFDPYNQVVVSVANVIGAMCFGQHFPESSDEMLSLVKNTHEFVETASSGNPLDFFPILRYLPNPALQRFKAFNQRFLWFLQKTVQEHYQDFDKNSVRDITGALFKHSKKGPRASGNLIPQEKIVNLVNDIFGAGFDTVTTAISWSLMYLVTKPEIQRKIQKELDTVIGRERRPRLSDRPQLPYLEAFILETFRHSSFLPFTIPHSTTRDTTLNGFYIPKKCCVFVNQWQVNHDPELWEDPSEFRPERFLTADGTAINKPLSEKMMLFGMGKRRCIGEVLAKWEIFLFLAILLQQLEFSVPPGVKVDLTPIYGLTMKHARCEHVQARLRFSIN
Cytochrome P450 2C9 (Homo sapiens), sequence (P11712 whole entry, looked up): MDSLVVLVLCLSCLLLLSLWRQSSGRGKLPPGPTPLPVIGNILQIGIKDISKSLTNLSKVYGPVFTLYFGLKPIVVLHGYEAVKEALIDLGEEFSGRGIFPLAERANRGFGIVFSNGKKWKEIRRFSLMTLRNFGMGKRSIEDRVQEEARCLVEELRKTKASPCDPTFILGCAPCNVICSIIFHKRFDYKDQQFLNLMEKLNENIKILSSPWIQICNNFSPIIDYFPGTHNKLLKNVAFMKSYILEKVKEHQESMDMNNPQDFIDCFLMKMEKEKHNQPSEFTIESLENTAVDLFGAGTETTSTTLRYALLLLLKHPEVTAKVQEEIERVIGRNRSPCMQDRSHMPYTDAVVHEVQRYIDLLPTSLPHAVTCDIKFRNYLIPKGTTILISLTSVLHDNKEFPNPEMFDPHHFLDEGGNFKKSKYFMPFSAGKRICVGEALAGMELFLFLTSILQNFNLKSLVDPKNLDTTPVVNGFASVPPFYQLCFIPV
Cytochrome P450 2C19 (Homo sapiens), sequence (P33261 whole entry, looked up): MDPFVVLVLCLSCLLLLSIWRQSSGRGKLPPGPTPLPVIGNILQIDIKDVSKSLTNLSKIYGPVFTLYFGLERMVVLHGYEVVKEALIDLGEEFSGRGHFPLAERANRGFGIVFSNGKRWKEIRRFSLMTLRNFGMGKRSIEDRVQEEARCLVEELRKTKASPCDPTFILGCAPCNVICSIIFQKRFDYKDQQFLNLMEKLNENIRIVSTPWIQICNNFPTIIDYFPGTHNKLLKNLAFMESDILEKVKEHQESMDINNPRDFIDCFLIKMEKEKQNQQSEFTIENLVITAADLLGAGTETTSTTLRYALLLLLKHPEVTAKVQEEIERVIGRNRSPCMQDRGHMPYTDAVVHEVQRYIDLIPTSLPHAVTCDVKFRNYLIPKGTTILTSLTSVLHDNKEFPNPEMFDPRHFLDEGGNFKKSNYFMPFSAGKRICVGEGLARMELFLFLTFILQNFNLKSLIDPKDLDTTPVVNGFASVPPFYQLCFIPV
Cytochrome P450 2D6 (Homo sapiens), sequence (P10635 whole entry, looked up): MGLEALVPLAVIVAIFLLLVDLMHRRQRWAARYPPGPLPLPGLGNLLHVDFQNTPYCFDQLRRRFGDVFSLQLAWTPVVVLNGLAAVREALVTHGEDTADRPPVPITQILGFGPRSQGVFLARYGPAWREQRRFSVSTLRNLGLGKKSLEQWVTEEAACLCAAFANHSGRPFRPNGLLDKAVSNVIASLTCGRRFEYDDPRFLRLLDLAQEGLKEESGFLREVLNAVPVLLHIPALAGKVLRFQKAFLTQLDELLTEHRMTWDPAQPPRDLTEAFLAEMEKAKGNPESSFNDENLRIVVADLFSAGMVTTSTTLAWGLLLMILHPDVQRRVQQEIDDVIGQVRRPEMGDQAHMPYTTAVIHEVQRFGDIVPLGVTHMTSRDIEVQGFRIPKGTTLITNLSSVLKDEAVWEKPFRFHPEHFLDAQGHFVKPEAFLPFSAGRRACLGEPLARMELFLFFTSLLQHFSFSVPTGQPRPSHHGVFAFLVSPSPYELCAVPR

As to `CCCCN=C(N)N=C(N)N`, the outcome in assay [1], in [2], in [3], in assay [5], in assay [7] and in [8] was inactive. Besides, the Potency result in assay [4], in assay [9], in assay [10], in assay [11] and in assay [12] was “inactive” each time. Moreover, the max activation in [6] was -2.74%.

Take `COCc1nnc(-c2ccc[n+]([O-])c2)n1-c1c(Cl)c(Cl)cc2[nH]c(=O)c(=O)[nH]c12`: the compound was called inactive in assay [1], in assay [2], in assay [3] and in [5]. Moreover, the Potency entry in [4], in assay [13], in assay [10] and in assay [11] was “inactive” in each case. Further, in [12], the Potency is 6.33 µM (active).

Consider `COC(=O)c1cc(Cl)c(NC(C)=O)cc1OC`, for which the outcome in [1], in assay [2], in assay [3] and in assay [14] was inactive. The Potency result in [13], in assay [9], in assay [10] and in assay [12] was “inactive” in each case. Also, the Potency in assay [15] is 2.45 µM (active).

On to `Cc1cc(C)c(C)c(C)c1`, for which the compound was classed as inactive in assay [1], in assay [2], in [14] and in assay [5]. Also, the Potency result in [4], in assay [13], in assay [9], in assay [10], in assay [15] and in assay [11] was “inactive” throughout. Further, the Potency entry in assay [12] is “inactive”.

In the case of `C[C@@H]1CC[C@@]2(OC1)O[C@H]1C[C@H]3[C@@H]4CC[C@H]5C[C@@H](O)CC[C@]5(C)[C@H]4CC(=O)[C@]3(C)[C@H]1[C@@H]2C`, the activity, negative = inhibition in assay [16] was 1.5% [at 4.65 µM]. In addition, the values for the activation in assay [17] and in assay [13] were -0.339% [at 5.23 µM] and -7.1% [at 8.39 µM], respectively. The activity change, negative = cytotoxicity in assay [2] was 11.4% [at 8.39 µM]; in assay [4] it was 2.81% [at 8.39 µM]; in [5], 6.1% [at 8.39 µM]. Moreover, the caspase activation in assay [3] is 0.244% [at 8.39 µM]. Besides, the caspase-3/7 activation in assay [14] was -0.713% [at 8.39 µM]. Further, the max activation in [6] was -0.0535%. Also, the result in [7] and in assay [8] was inactive. The activity change, negative = inhibition in assay [9] was 11.3% [at 10.5 µM]; in assay [10], 3.54% [at 10.5 µM]; in [15], 10.1% [at 10.5 µM]; in [11], 3.03% [at 6.97 µM]; in assay [12], 29.8% [at 10.5 µM].

Regarding `CN1CCN(C(=O)C2CCCCC2)CC1`, the compound was called inactive in [16], in [2], in assay [3], in assay [14], in assay [5] and in assay [7]. Further, the result in [8] was inactive. The Potency entry in assay [17], in assay [4], in assay [13], in assay [18], in [10] and in assay [15] was “inactive” in each case. Further, the Potency result in assay [11] and in assay [12] was “inactive” in each case. Also, in assay [6], the max activation is -9.64%.

`O=CN1CCCCC1`: the call in [1], in assay [2], in [3] and in assay [14] was inactive. Also, the Potency entry in assay [4], in [13], in assay [18], in assay [9], in assay [10] and in assay [15] was “inactive” throughout. Also, the Potency result in [11] and in assay [12] was “inactive” throughout.

As to `CCCCCCCCCCCCCCCC/C=C/C1CC(=O)OC1=O` (centres undefined), the compound was called inactive in assay [1], in assay [2], in [3], in assay [14] and in [5]. Besides, the Potency in assay [9] was 27.4 µM (active); in [12], 15.4 µM (active). In addition, the Potency entry in [11] was “inactive”.

Turning to `CC(=O)c1ccc2ccc3ccccc3c2c1`, the result in [1], in assay [2], in assay [3], in assay [14] and in [5] was inactive. Moreover, the Potency in assay [13] is 60.8 µM (active); in assay [9], 22.3 µM (active); in [10], 12.6 µM (active); in [15], 1.12 µM (active); in assay [12], 39.7 µM (active). Moreover, the Potency entry in [18] and in assay [11] was “inactive” in each case.

As for `CCOC(=O)COc1ccc2c(C)c(CCN(CC)CC)c(=O)oc2c1Cl`, the call in assay [16], in [2], in assay [3], in assay [14], in [5] and in [7] was inactive. Further, in assay [8], the result was inactive. The Potency result in [17], in assay [4], in assay [13], in assay [10], in assay [15] and in assay [12] was “inactive” each time. Besides, in [6], the max activation is 4.23%.

The values are drawn from PubChem BioAssay (Tox21).
